# Assay results: PubChem BioAssay (Tox21)
# “And” between values parts separate entries of the source, which are not always exact repeats. Equal entries are not always repeated. Inconclusive results are not listed. Some structures have more than one record in an assay (separate samples or runs), and their calls can disagree. The source made the active and inactive calls. Calls come from the whole dose curve; as a rule, active = well fitted inhibition curve with a large enough effect in the repeat runs; inconclusive = weak or mixed curves; inactive = no such curve, though single readings can be large or run the other way. Positions of bridges follow the written chain, without caps; N, C: chain ends. Non-standard residues stand in square brackets, D forms with d. Residues, ends and D or L forms follow the SMILES beside them. *: point of attachment. X1 = CC[C@@H](C)[C@@H](N)C1=N[C@H](C(=O)*)CS1; d(aIle) = CC[C@H](C)[C@@H](N)C(=O)O; dOrn = NCCC[C@@H](N)C(=O)O
# Target: Aromatase (Homo sapiens) (UniProt P11511)
# Test: qHTS assay to identify aromatase inhibitors (AID 743083); note: nearly all actives have a fitted effect of over 55% in size
# Settings: MCF-7 aro ERE, testosterone-driven ERE luciferase, 24 h; series mostly up to 70.3 µM; activity, negative = inhibition: at the top concentration
# % is set by controls: 0 for no effect and ±100 for the full control effect; potency is the fitted concentration of half-maximal effect.
# Aromatase (Homo sapiens), sequence (P11511 whole entry, looked up): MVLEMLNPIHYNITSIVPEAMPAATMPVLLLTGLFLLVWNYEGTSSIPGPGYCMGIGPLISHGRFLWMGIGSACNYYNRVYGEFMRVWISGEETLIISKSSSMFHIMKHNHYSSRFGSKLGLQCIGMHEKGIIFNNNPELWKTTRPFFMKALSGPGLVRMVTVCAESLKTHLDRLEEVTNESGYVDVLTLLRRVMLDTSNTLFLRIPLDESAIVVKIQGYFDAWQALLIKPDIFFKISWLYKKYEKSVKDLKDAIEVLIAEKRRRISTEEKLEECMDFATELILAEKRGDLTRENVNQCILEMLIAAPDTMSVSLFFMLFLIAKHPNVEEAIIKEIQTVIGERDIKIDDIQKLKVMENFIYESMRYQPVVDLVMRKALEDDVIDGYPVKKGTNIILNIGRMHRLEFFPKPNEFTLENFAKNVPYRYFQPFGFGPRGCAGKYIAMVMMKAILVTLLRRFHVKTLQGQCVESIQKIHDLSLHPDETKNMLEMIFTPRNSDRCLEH
Structure (SMILES),"activity, negative = inhibition",Potency
C/C(=C\C(=O)OCCCCCCCCC(=O)O)C[C@@H]1OC[C@H](C[C@@H]2O[C@H]2[C@@H](C)[C@H](C)O)[C@@H](O)[C@H]1O,4.84% (inactive),
CC(C)[C@H](NC(=O)[C@H](CC(=O)O)NC(=O)[C@H](CCCCN)NC(=O)[C@@H](N)CCCN=C(N)N)C(=O)N[C@@H](Cc1ccc(O)cc1)C(=O)O (H-RKDVY-OH),-6.23% (inactive),
NC(=O)[C@@H]1CCCN1C(=O)[C@H](Cc1cnc[nH]1)NC(=O)[C@@H]1CCC(=O)N1,-7.47% (inactive),
CC[C@H]1OC(=O)[C@H](C)C(=O)[C@H](C)[C@@H](O[C@@H]2O[C@H](C)C[C@H](N(C)C)[C@H]2O)[C@](C)(OC)C[C@@H](C)C(=O)[C@H](C)[C@H]2N(CCCCn3cnc(-c4cccnc4)c3)C(=O)O[C@]12C,,inactive
C[N+](C)(C)CCOP(=O)(O)OP(=O)([O-])OC[C@H]1O[C@@H](n2ccc(N)nc2=O)[C@H](O)[C@@H]1O,,inactive
Cc1cnc(C(=O)O)c[n+]1[O-],,inactive
C=CC1=C(C(=O)O)N2C(=O)[C@@H](NC(=O)/C(=N/OCC(=O)O)c3csc(N)n3)[C@H]2SC1 (stereo in doubt),2.13% [at 32.5 µM] (inactive),
O=P(O)(O)C(O)(Cn1ccnc1)P(=O)(O)O,4.32% (inactive),
C=CC[N+]1([C@H]2C[C@H]3[C@@H]4CC[C@H]5C[C@H](O)[C@@H](N6CCOCC6)C[C@]5(C)[C@H]4CC[C@]3(C)[C@H]2OC(C)=O)CCCC1,26.2% (inactive),
CC[C@@H](C)[C@@H](N)C1=N[C@H](C(=O)N[C@@H](CC(C)C)C(=O)N[C@@H](CCC(=O)O)C(=O)N[C@@H](C(=O)N[C@@H]2CCCCNC(=O)[C@@H](CC(N)=O)NC(=O)[C@@H](CC(=O)O)NC(=O)[C@@H](Cc3cnc[nH]3)NC(=O)[C@@H](Cc3ccccc3)NC(=O)[C@@H]([C@H](C)CC)NC(=O)[C@@H](CCCN)NC2=O)[C@@H](C)CC)CS1 (X1-LE[d(aIle)][dK][dOrn][dI][dF][dH][dD][dN]; lactam 4-C),,inactive
Nc1cc(Cl)c(NC2=NCCN2)c(Cl)c1,2.59% (inactive),
CCOc1ccc(NC(=S)Nc2ccc(OCC)cc2)cc1,2.28% (inactive),
CCc1ncnc2cc(OC)c(OC)cc12,3.71% (inactive),
Cc1cc(=O)c(C(=O)N[C@@H](C(=O)N[C@@H]2C(=O)N3C(C(=O)O)=C(CSc4nnnn4C)CS[C@H]23)c2ccc(O)cc2)c[nH]1,0.899% (inactive),
CC12CCC(C[N+](C)(CCC[N+](C)(C)C)C1)C2(C)C (configuration not stated),-0.301% (inactive),
CN1C(=O)C[C@@H](C(=O)N[C@@H](Cc2cnc[nH]2)C(=O)N2CCC[C@H]2C(N)=O)NC1=O,-0.601% (inactive),
COC(=O)[C@H]1[C@H]2C[C@H]3c4[nH]c5ccccc5c4CCN3C[C@H]2CC[C@@H]1O,-6.22% (inactive),
CC[C@@H](C)[C@H](N)C(=O)O,-0.995% (inactive),
C/C(=C(/CCO)SSCC1CCCO1)N(C=O)Cc1cnc(C)nc1N (configuration not stated),,inactive and 29.8 µM (active)

Structure (SMILES),"activity, negative = inhibition",Potency
C=C(Nc1ccc(OCC)cc1)Nc1ccc(OCC)cc1,,inactive
O=C(O)/C=C/C(=O)Nc1ccc(S(=O)(=O)Nc2nccs2)cc1,10.2% (inactive),
CC(C)=CCC/C(C)=C/CC/C(C)=C/CC/C(C)=C/CC1=C(C)C(=O)c2ccccc2C1=O,,inactive
CO/N=C(\C(=O)N[C@@H]1C(=O)N2C(C(=O)O)=C(CSc3nc(C)c(CC(=O)O)s3)CS[C@H]12)c1csc(N)n1,43.5% (inactive),
COc1ccc(/C=C/C(=O)O)cc1,-1.31% (inactive),
CO/N=C(\C(=O)N[C@@H]1C(=O)N2C(C(=O)[O-])=C(C[n+]3cccc4c3CCC4)CS[C@H]12)c1csc(N)n1,33.5% (inactive),
NCC1CCC(C(=O)O)CC1 (configuration not stated),1.47% [at 32.5 µM] (inactive),
CCN(CC)CCOC[C@H]1O[C@@H](O)[C@H](OCCN(CC)CC)[C@@H](O)[C@@H]1O,10.7% (inactive),
CCC(=O)OC(OP(=O)(CCCCc1ccccc1)CC(=O)N1C[C@H](C2CCCCC2)C[C@H]1C(=O)O)C(C)C (some centres not stated),11.3% (inactive),
CC(C)=CCC/C(C)=C/CC/C(C)=C/CC/C=C(\C)CC/C=C(\C)CCC=C(C)C,,inactive
CCCCCCCCCC(=O)NO,,inactive
NCCO/C=C/[C@H](N)C(=O)O,1.32% (inactive),
N=C(N)n1cccn1,10.4% (inactive),
Nc1c(CC(=O)O)cccc1C(=O)c1ccccc1,,inactive
Cc1ccc(C(C)(C)c2ccc(C)cc2)cc1,4.64% (inactive),
CO[C@H]1C[C@H](O[C@H]2[C@H](C)[C@@H](O[C@@H]3O[C@H](C)C[C@H](N(C)C)[C@H]3O)[C@@H](C)C[C@]3(CO3)C(=O)[C@H](C)[C@@H](O)[C@@H](C)[C@@H](C)OC(=O)[C@@H]2C)O[C@@H](C)[C@@H]1O,-2.42% [at 32.5 µM] (inactive),
CC[C@H]1OC(=O)C[C@@H](O)[C@H](C)[C@@H](O[C@@H]2O[C@H](C)[C@@H](O[C@H]3C[C@@](C)(O)[C@@H](O)[C@H](C)O3)[C@H](N(C)C)[C@H]2O)[C@@H](CC=O)C[C@@H](C)C(=O)/C=C/C(C)=C/[C@@H]1CO[C@@H]1O[C@H](C)[C@@H](O)[C@@H](OC)[C@H]1OC,,inactive
O=C1c2c(O)cccc2[C@H]([C@@H]2O[C@H](CO)[C@@H](O)[C@H](O)[C@H]2O)c2cc(CO)cc(O)c21,,inactive
